Screening data deposited in PubChem by National Center for Advancing Translational Sciences (NCATS).
HCV inhibitor: blocks hepatitis C virus | Potency, µM (top dose mostly 41.8 µM), inactives show top-dose activity change, negative = inhibition, most hits filed as inhibitors | hit rate 3.4% among 340,000 | Huh7.5.1 HCVcc-Cre infection, luciferase reporter, 44 h | AID 651820; also: potency is read from the fitted curve at half-maximal effect; % is scaled to controls: 0 for no effect and ±100 for the full control effect
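Antiviral activity was scored by luciferase reporter output from cells infected with HCVcc-Cre (~0.5 moi) in presence of compound, 44 h infection period, cells seeded 1,000/well 4 h prior.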
HCMV antiviral: human cytomegalovirus inhibition. activity change, negative = inhibition, % at 57.5 µM. hit rate 4.5% among 410,000. HFF cells, HCMV-luciferase reporter, 72 h; stronger effect = lower value. AID 1259415; in the data active = activity change below about -60%; inconclusive = no clear call, values can overlap the other calls; inactive = above about -39%; also: % is scaled to controls: 0 for no effect and ±100 for the full control effect
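After 16 h attachment at 37C, HFF cells received test compound and HCMV-luciferase (1 PFU/cell); reporter luminescence read 72 h later, data normalized against buffer-only and known inhibitor Salinomycin.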
Pf growth 96h: P. falciparum growth inhibition at 96 hours | P. falciparum luciferase reporter growth, 96 h | Potency, µM (highest dose often 28.7 µM), for inactives: top-dose activity change, negative = inhibition, hits mostly inhibitors | hit rate 6.9% among 320,000; also: potency is read from the fitted curve at half-maximal effect; % is scaled to controls: 0 for no effect and ±100 for the full control effect
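Readout is luminescence from an integrated firefly luciferase in P. falciparum. Red cells, 2% hematocrit and 0.05% parasitemia final, were cultured with compound through two parasite generations (96 hours) at 37 C, 5% CO2.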
SARS PLpro yeast: inhibitors of SARS-CoV papain-like protease in yeast; S. cerevisiae expressing SARS-CoV PLpro, growth rescue; Potency, µM (series often up to 32.9 µM), without a hit: at the highest dose activity, positive = growth rescue, usual class: activators; hit rate 0.19% among 330,000; calls by dose curve; also: potency is read from the fitted curve at half-maximal effect; 0% is about no effect; nearly all actives have a fitted effect of over 55% in size
Sm TGR inh: blocks Schistosoma mansoni thioredoxin glutathione reductase; Q962Y6; purified TGR, DTNB reduction, TNB absorbance 405 nm; Potency, µM (doses to about 114 µM), inactives show at the highest dose activity change, negative = inhibition, hits mostly inhibitors; hit rate 3% among 360,000; also: potency is read from the fitted curve at half-maximal effect; % is scaled to controls: 0 for no effect and ±100 for the full control effect; nearly all actives have a fitted effect of over 60% in size
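TGR 20 nM + NADPH 100 uM (dispensed conc.), cpd preinc 15 min RT; start with NADPH (500 uM addition) then DTNB (15 mM addition). Kinetic TNB absorbance, 405 nm filter. Four-parameter Hill fit across titration.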
Pf growth 48h: inhibits P. falciparum growth in the first generation, 48 h. P. falciparum luciferase growth in erythrocytes, 48 h. Potency, µM (series often up to 28.7 µM), without a hit: top-dose activity change, negative = inhibition, most hits filed as inhibitors. hit rate 5.9% among 310,000. AID 504832; also: potency is read from the fitted curve at half-maximal effect; % is scaled to controls: 0 for no effect and ±100 for the full control effect
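In quantitative HTS format, infected erythrocytes bearing luciferase-reporter parasites were treated for a single generation at 37 C. Luminescence after adding detection reagent served as the growth measure.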
Active calls of the source: *; ? = inconclusive; . = no result shown; [ ] = another dose, or the depositor's remark. A selection: hits, their analogues and other compounds. The true share with any hit is near 15%. Unless noted, calls follow the shape of the dose curve; as a rule, active = well fitted curve in the direction sought with a large enough effect; inconclusive = small, poorly fitted or top-dose-only effect, or another doubt; inactive = no such curve, though single readings can be large; an effect the other way counts as inactive or inconclusive.

SMILES	HCV inhibitor	HCMV antiviral	Pf growth 96h	SARS PLpro yeast	Sm TGR inh	Pf growth 48h
O=C(CCCCl)Nc1c2c(nn1-c1ccccc1)CSC2	4.4%	-6.0	8.2%	3.9%	-1.0%	-8.8%
Cc1nsc(Nc2ccc([N+](=O)[O-])cc2)c1C#N	-14.6%	-64.1*	7.7%	-0.4%	8.6%	7.5%
CCOC(=O)c1ccc(NC(=O)C2CCCN(c3ccc(Sc4ccc(C)cc4)nn3)C2)cc1 (configuration not stated)	.	-19.8	.	.	1.9%	.
O=C(/C=C/c1cccs1)N1CCCCC1	12.4%	-15.9	?	0.6%	.	88.6%
C=CCn1c(SCC(=O)NCc2ccco2)nnc1-c1ccc2ccccc2n1	?	-11.3	12.2%	-2.4%	15.8µM*	?
Cc1cc(=O)[nH]c(SCC2COC3(CCCCC3)O2)n1 (configuration not stated)	?	-11.6	8.4%	2.1%	2.5%	-9.8%
Cc1ccc(/C=N/NS(=O)(=O)c2ccc([N+](=O)[O-])cc2)o1	6.8%	-32.6	?	-4.4%	-32.4%	9.3%
CC(NC(=O)C1CCN(S(=O)(=O)c2ccc(Br)s2)CC1)c1ccccc1 (configuration not stated)	-7.1%	-13.4	23.8%	-3.2%	-9.9%	0.0%
COc1ccc(NC(=O)Cn2c(=O)n(-c3ccc(CC(=O)NCc4ccco4)cc3)c(=O)c3ccccc32)cc1	?	-62.7*	14.5%	3.1%	-1.7%	19.3%
CCOc1ccc(NC(=O)C(c2ccccn2)N(C(=O)CCl)c2ccc(OC)cc2)cc1 (configuration not stated)	8.5%	12.5	?	-13.6%	44.7µM*	-79.3%
O=C(O)CC(C(=O)O)N1C(=O)/C(=C/C=C/c2ccco2)SC1=S (configuration not stated)	-0.1%	?	40.9%	4.0%	5.01µM*	37.7%
CN(Cc1ccccc1F)c1ncnc2sccc12	?	?	7.8%	3.7%	4.9%	-2.2%
C/C(CC(=O)Nc1cc(C)ccn1)=N\NC(=O)c1cccc(C)c1O	?	-98.0*	-8.6%	-8.9%	4.1%	?
C/C(=N\NC(=O)c1cc(C(C)(C)C)[nH]n1)C12CC3CC(CC(C3)C1)C2	6.4%	-11.8	51.4%	-0.2%	21.1%	2.62µM*
Cc1ccc(S(=O)(=O)N2CCCCC2)cc1NC(=O)c1cc2ccccc2o1	22.4µM*	-4.0	?	3.6%	1.4%	?
O=C(N/N=C/c1cn(-c2ccccc2)nc1-c1ccccc1)c1ccco1	?	-21.5	37.3%	-0.9%	-12.9%	3.29µM*
CCCc1cc(C(=O)OC)c(NC(=O)c2cc(C)on2)s1	?	-4.4	?	-27.9%	-18.8%	-16.2%
CCc1ccc2[nH]c(=O)c(C(c3nnnn3CCOC)N3CCN(c4ccc(F)cc4)CC3)cc2c1 (configuration not stated)	11.3%	62.9	-10.1%	1.5%	50.1µM*	?
Cc1ccc(NC(=O)c2cc(N3C(=O)C4CCCCC4C3=O)ccc2N2CCOCC2)cc1 (configuration not stated)	-24.8%	8.7	32.4%	0.2%	-0.5%	-14.9%
CC(=O)c1c(NCCc2ccccc2)nc(=S)n(-c2ccccc2)c1C	?	-100.5*	-0.6%	0.9%	-2.7%	18.0%
NC(CSC(c1ccccc1)(c1ccccc1)c1ccccc1)C(=O)O (configuration not stated)	-22.5%	31.4	.	.	.	.
CCOc1ccccc1CNC(=O)C(CC)n1nc(C)c2c(C)n(-c3ccccc3)nc2c1=O (configuration not stated)	.	-39.5	.	.	6.0%	.
CCOC(=O)c1ccccc1NC(=O)COC(=O)c1cc([N+](=O)[O-])ccc1N1CCOCC1	2.24µM*	-16.5	?	-1.3%	3.5%	?
CCCCN1CN(Cc2ccccc2)CNC1=S	40.6%	?	9.28µM*	?	-6.7%	-19.7%
O=S(=O)(NC[C@@H]1CCC[C@H](CNS(=O)(=O)c2c(F)cccc2F)C1)c1ccc2c(c1)OCCO2	.	.	?	3.2%	-7.6%	8.28µM*
